The results in this text go back to article PMC7862700, “An all-to-all approach to the identification of sequence-specific readers for epigenetic DNA modifications on cytosine”.

Common to all, as to assay: DAPPL (digital affinity profiling via proximity ligation, sequencing); 10 mM Tris-HCl pH 7.5, 50 mM NaCl, 1 mM DTT, 4% glycerol, room temperature, 30 min; GST-TFs on glutathione beads, 16-mer random dsDNA library, 0.1% formaldehyde crosslink after washing; high values mean tight binding
Settings in all cases: protein: recombinant; tags: N-terminal GST; dsDNA, one strand shown

For test [1], the target named is T1, FLI1 (Homo sapiens, UniProt Q01543 1-452).
T1 sequence: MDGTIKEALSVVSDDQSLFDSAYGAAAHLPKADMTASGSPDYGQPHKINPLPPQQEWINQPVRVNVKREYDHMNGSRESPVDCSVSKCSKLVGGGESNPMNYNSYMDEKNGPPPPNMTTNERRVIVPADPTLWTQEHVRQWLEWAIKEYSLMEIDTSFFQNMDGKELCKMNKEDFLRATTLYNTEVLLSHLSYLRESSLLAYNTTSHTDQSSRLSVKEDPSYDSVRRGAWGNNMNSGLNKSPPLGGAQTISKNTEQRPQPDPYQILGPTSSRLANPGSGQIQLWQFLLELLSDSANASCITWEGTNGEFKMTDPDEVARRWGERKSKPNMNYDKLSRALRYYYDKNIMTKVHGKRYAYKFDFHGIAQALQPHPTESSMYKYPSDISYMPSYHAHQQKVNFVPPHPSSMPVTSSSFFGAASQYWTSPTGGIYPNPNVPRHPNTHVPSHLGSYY
A digest of the protocol: (§1)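 Binding signal is given per hexamer as its read frequency for a factor divided by its frequency in the tag-only sample. GST-fused human transcription factors were expressed in yeast, captured on glutathione beads, barcoded with DNA and pooled with that sample, then incubated with 200 nmole of a 16-mer random double-stranded DNA library in Tris/NaCl/DTT/glycerol buffer for 30 min at room temperature. The pools were then washed, crosslinked, proximity-ligated, amplified by PCR and sequenced on an Illumina NextSeq500.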

Test [2] deals with T2, ELK1 (Homo sapiens, UniProt P19419 1-428).
T2 sequence: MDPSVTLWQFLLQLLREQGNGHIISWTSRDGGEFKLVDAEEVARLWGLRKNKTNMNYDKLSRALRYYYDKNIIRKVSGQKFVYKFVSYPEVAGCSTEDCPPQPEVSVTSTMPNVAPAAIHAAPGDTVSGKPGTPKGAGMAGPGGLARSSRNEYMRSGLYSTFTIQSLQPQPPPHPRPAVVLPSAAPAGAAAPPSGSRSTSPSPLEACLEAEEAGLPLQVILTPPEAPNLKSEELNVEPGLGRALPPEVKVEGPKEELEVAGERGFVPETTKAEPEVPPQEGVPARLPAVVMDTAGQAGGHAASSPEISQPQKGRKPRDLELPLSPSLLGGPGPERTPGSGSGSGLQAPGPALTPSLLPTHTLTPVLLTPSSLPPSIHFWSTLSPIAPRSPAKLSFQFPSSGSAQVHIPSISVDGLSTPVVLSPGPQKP
The procedure, abridged: as §1

Test [3] has as its target T3, GABPA (Homo sapiens, UniProt Q06546 1-454).
T3 sequence: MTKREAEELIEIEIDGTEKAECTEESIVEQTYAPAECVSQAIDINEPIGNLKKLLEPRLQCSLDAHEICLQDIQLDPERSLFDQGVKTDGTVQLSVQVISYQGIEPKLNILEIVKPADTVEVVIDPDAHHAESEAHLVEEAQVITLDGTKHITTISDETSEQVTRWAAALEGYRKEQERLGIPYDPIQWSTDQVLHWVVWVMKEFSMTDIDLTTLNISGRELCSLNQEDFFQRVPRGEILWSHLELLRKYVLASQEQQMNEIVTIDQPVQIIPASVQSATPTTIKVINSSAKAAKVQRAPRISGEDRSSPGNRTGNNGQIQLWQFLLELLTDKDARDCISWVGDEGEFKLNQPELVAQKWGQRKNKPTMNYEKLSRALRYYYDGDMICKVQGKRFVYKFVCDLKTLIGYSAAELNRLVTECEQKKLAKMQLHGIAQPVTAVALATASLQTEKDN
The procedure, abridged:
as §1

The target in test [4] is T4, ERG (Homo sapiens, UniProt P11308 1-479).
T4 sequence: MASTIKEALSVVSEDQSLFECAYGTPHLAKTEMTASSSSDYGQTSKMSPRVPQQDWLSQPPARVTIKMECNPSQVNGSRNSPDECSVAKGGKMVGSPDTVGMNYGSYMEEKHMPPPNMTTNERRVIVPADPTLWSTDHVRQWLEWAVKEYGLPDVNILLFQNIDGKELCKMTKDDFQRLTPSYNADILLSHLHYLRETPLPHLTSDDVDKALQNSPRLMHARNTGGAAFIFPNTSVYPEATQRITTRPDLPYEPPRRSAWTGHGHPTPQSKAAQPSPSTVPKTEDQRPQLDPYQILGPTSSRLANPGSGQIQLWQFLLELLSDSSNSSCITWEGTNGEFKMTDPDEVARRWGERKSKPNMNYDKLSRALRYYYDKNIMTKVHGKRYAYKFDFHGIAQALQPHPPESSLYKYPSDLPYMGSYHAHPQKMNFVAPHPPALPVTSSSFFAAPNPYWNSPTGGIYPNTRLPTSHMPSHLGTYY
A digest of the protocol: as §1

Test [5] addresses ELF1 (Homo sapiens, UniProt P32519 1-619). The procedure, abridged:
as §1

The target of test [6] is T5, EHF (Homo sapiens, UniProt Q9NZC4 1-300).
T5 sequence: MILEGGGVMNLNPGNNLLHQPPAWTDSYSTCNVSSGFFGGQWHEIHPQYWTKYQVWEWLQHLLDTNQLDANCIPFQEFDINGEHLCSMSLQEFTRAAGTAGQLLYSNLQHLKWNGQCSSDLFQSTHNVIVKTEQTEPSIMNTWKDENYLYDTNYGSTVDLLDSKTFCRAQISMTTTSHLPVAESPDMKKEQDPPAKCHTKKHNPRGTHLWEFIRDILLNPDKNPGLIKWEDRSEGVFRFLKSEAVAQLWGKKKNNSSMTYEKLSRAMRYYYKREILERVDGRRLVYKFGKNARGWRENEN
The procedure, abridged:
as §1

The target of test [7] is SPI1 (Homo sapiens, UniProt P17947 1-270). A digest of the protocol: as §1
The target of test [8] is SPIB (Homo sapiens, UniProt Q01892 1-262). The procedure, abridged: as §1
SPIB, sequence (Q01892 whole entry): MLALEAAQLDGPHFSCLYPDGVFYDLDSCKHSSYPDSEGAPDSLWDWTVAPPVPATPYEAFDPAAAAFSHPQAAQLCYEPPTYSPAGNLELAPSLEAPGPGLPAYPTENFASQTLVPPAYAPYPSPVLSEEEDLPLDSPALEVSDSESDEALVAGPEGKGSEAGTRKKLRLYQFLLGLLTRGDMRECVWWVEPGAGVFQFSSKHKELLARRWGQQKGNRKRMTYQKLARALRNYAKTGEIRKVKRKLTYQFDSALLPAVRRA
The target of test [9] is T6, ELK3 (Homo sapiens, UniProt P41970 1-407).
T6 sequence: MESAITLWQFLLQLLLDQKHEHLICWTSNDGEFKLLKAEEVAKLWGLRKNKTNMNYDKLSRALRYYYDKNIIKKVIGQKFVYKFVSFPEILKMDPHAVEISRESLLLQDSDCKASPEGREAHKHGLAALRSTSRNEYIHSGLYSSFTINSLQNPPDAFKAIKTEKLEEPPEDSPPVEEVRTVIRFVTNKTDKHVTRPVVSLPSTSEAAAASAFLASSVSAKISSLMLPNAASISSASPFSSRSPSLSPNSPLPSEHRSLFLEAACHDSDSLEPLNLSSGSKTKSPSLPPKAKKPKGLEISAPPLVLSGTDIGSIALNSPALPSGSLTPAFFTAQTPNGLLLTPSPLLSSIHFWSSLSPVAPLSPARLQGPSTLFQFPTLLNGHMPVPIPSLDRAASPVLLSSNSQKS
The procedure, abridged: as §1

ELF1, sequence (P32519 whole entry): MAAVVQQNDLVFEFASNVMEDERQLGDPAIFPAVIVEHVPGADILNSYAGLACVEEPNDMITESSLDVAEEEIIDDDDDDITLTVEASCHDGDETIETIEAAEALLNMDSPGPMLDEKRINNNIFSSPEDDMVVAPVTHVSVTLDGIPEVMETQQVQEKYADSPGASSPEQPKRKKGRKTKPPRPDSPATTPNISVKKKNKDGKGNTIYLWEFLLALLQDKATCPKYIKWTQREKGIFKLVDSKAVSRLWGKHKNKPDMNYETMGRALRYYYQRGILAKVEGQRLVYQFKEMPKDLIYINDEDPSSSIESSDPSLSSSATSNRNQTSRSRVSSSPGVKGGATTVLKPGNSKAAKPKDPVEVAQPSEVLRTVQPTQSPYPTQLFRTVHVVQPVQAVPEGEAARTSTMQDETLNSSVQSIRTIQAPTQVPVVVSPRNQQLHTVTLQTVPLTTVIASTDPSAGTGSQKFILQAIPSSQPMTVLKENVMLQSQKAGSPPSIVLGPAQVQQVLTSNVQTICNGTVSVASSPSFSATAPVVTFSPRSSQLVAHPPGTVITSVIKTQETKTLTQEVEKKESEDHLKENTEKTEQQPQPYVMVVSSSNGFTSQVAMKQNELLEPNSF

On to ACATCC, for which the binding signal was 2.58 fold enrichment (6-mer frequency, TF over GST control) in test [1]; 2.73 fold enrichment (6-mer frequency, TF over GST control) in [2]; 2.39 fold enrichment (6-mer frequency, TF over GST control) in test [3]; 3.08 fold enrichment (6-mer frequency, TF over GST control) in [4]; 2.35 fold enrichment (6-mer frequency, TF over GST control) in test [5]; 2.7 fold enrichment (6-mer frequency, TF over GST control) in test [6]. Besides, the binding signal is 2.5 fold enrichment (6-mer frequency, TF over GST control) in test [7]; 2.69 fold enrichment (6-mer frequency, TF over GST control) in test [8]; 2.98 fold enrichment (6-mer frequency, TF over GST control) in [9].
For CTATCT, the binding signal in test [1] is 1.26 fold enrichment (6-mer frequency, TF over GST control); in test [2] it was 1.43 fold enrichment (6-mer frequency, TF over GST control); in test [3] it was 1.34 fold enrichment (6-mer frequency, TF over GST control); in test [4], 1.29 fold enrichment (6-mer frequency, TF over GST control); in [5] it was 1.34 fold enrichment (6-mer frequency, TF over GST control); in test [6], 1.54 fold enrichment (6-mer frequency, TF over GST control). In addition, the binding signal in test [7] was 1.42 fold enrichment (6-mer frequency, TF over GST control); in [8], 1.28 fold enrichment (6-mer frequency, TF over GST control); in test [9], 1.48 fold enrichment (6-mer frequency, TF over GST control).
Turning to TCACAC, the binding signal was 1.31 fold enrichment (6-mer frequency, TF over GST control) in [1]; 1.19 fold enrichment (6-mer frequency, TF over GST control) in test [2]; 1.34 fold enrichment (6-mer frequency, TF over GST control) in test [3]; 1.31 fold enrichment (6-mer frequency, TF over GST control) in test [4]; 1.32 fold enrichment (6-mer frequency, TF over GST control) in test [5]; 1.3 fold enrichment (6-mer frequency, TF over GST control) in test [6]. The binding signal is 1.23 fold enrichment (6-mer frequency, TF over GST control) in test [7]; 1.29 fold enrichment (6-mer frequency, TF over GST control) in test [8]; 1.46 fold enrichment (6-mer frequency, TF over GST control) in test [9].
For AAATAA, the binding signal is 1.27 fold enrichment (6-mer frequency, TF over GST control) in test [1]; 1.32 fold enrichment (6-mer frequency, TF over GST control) in [2]; 1.33 fold enrichment (6-mer frequency, TF over GST control) in [3]; 1.37 fold enrichment (6-mer frequency, TF over GST control) in test [4]; 1.33 fold enrichment (6-mer frequency, TF over GST control) in test [5]; 1.29 fold enrichment (6-mer frequency, TF over GST control) in [6]. Also, the binding signal was 1.32 fold enrichment (6-mer frequency, TF over GST control) in [7]; 1.39 fold enrichment (6-mer frequency, TF over GST control) in test [8]; 1.33 fold enrichment (6-mer frequency, TF over GST control) in test [9].
As to GTACTT, the binding signal in test [1] is 1.92 fold enrichment (6-mer frequency, TF over GST control); in [2], 2.32 fold enrichment (6-mer frequency, TF over GST control); in test [3], 1.81 fold enrichment (6-mer frequency, TF over GST control); in test [4] it was 1.88 fold enrichment (6-mer frequency, TF over GST control); in [5], 1.9 fold enrichment (6-mer frequency, TF over GST control); in [6], 1.96 fold enrichment (6-mer frequency, TF over GST control). Moreover, the binding signal in test [7] is 1.94 fold enrichment (6-mer frequency, TF over GST control); in test [8], 1.78 fold enrichment (6-mer frequency, TF over GST control); in [9], 2.51 fold enrichment (6-mer frequency, TF over GST control).
Consider TCGCTT, for which the binding signal was 1.22 fold enrichment (6-mer frequency, TF over GST control) in test [1]; 1.3 fold enrichment (6-mer frequency, TF over GST control) in test [2]; 1.23 fold enrichment (6-mer frequency, TF over GST control) in test [3]; 1.18 fold enrichment (6-mer frequency, TF over GST control) in test [4]; 1.19 fold enrichment (6-mer frequency, TF over GST control) in [5]; 1.2 fold enrichment (6-mer frequency, TF over GST control) in [6]. In addition, the binding signal in [7] was 1.08 fold enrichment (6-mer frequency, TF over GST control); in test [8] it was 1.38 fold enrichment (6-mer frequency, TF over GST control); in test [9], 1.18 fold enrichment (6-mer frequency, TF over GST control).
For the sequence TCTCGA, the binding signal in [1] is 1.35 fold enrichment (6-mer frequency, TF over GST control); in test [2], 1.34 fold enrichment (6-mer frequency, TF over GST control); in test [3], 1.42 fold enrichment (6-mer frequency, TF over GST control); in test [4], 1.38 fold enrichment (6-mer frequency, TF over GST control); in test [5] it was 1.41 fold enrichment (6-mer frequency, TF over GST control); in test [6] it was 1.37 fold enrichment (6-mer frequency, TF over GST control). In addition, the binding signal in test [7] was 1.36 fold enrichment (6-mer frequency, TF over GST control); in [8] it was 1.43 fold enrichment (6-mer frequency, TF over GST control); in test [9], 1.31 fold enrichment (6-mer frequency, TF over GST control).
As to GACCTT, the binding signal in test [1] was 1.65 fold enrichment (6-mer frequency, TF over GST control); in [2], 1.68 fold enrichment (6-mer frequency, TF over GST control); in test [3], 1.65 fold enrichment (6-mer frequency, TF over GST control); in test [4], 1.46 fold enrichment (6-mer frequency, TF over GST control); in test [5], 1.58 fold enrichment (6-mer frequency, TF over GST control); in test [6], 1.46 fold enrichment (6-mer frequency, TF over GST control). Moreover, the binding signal is 1.47 fold enrichment (6-mer frequency, TF over GST control) in test [7]; 1.51 fold enrichment (6-mer frequency, TF over GST control) in [8]; 1.55 fold enrichment (6-mer frequency, TF over GST control) in test [9].
